Data taken from PubChem BioAssay AID1210 (NMMLSC, 2008).
Active and inactive are the calls of the source.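 How the source made its calls: active means blocks over 70% of labeled estradiol binding at 10 µM, or over a set limit at 100 nM; inactive means the rest.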

Molecular target: Estrogen receptor beta (Homo sapiens) (UniProt Q92731)
Test: ERbeta ligand binders by competition, primary screen, cell-based, Cos7 ERbeta-GFP, flow cytometry (AID 1210);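 further: 0% = DMSO vehicle wells and 100% = complete loss of labeled estradiol signal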
Conditions: fluorescent estrogen binding, at 10 µM, stronger effect = higher value

Sequence of Estrogen receptor beta (Homo sapiens) (Q92731 whole entry, looked up): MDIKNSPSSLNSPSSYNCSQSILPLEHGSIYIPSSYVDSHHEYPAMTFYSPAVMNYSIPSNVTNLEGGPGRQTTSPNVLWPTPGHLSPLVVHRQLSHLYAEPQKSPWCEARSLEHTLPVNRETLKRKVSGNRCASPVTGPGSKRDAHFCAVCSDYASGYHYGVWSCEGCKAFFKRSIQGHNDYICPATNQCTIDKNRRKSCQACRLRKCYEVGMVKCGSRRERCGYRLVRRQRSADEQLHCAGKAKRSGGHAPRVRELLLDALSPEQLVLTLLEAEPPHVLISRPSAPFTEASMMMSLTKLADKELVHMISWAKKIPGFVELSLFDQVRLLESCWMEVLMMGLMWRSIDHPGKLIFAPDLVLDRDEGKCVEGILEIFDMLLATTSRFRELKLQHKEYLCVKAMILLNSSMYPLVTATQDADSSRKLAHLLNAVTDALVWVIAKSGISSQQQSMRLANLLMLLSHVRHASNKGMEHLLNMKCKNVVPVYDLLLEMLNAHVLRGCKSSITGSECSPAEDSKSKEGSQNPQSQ

SMILES	inhibition
CCCCCCc1cc2c3c(c(=O)oc2cc1OCC(N)=O)CCC3	12% (inactive)
O=C(OC1CCCCC1)c1ccc2c(c1)C1C=CCC1C(C(=O)O)N2 (stereo not given)	7% (inactive)
C=C1c2ccc(OC)cc2NC(=O)N1c1ccccc1	15% (inactive)
Cc1ccc2c(Cl)cc(Cl)c(OCC(=O)NCc3ccco3)c2n1	29% (inactive)
Oc1cccc(-c2nc3ccc4ccccc4c3c3c2CCC3)c1	39% (inactive)
O=C(O)c1cc(-c2ccco2)nc2ccc(Br)cc12	63% (inactive)
CCCCOc1cc(OCCCC)c2c3c(c(=O)oc2c1)CCCC3	27% (inactive)

Same assay, conditions: fluorescent estrogen binding, ligand binding inhibition, at 0.1 µM, stronger effect = higher value

SMILES	inhibition [%]
COc1ccc(/C=N/NC(=O)c2nc(-c3ccccc3)cc(-c3ccccc3)n2)cc1O	81
O=c1cc(-c2ccco2)oc2c1ccc1ccccc12	22
CC(C)CC(=O)Nc1ccc(C(=O)COc2ccc(-c3nnco3)cc2)cc1	49
CC1(C)Cc2c(sc3c4nnnn4c4nnnn4c23)CO1	40
COc1ccc(C2CC(=O)Nc3ccccc3S2(=O)=O)cc1OC (stereo not given)	20
CCOC(=O)c1c(C)oc2c1c(C=NC1CCS(=O)(=O)C1)c(O)c1ccccc12 (stereo not given)	11
CCCNCC1COc2ccccc2O1 (stereo not given)	41
C=CCn1c(COc2cccc(C)c2)nnc1SCC(=O)NC(=O)NCc1ccco1	47
CCOC(=O)C1=C(O)/C(=C\c2ccc(CNC(=O)C(=O)Nc3ccccc3)o2)N=C1C	61
CCCN(CCC)S(=O)(=O)c1ccc(NC(=O)Cc2cccs2)cc1	20
COC(=O)c1ccccc1NC(=O)c1noc2c1CCC2	26
Cc1ccc(/C=c2\sc3nc(-c4ccco4)nn3c2=O)o1	27
CSC1=N/C(=C\c2ccc(Br)o2)C(=O)S1	43
Cc1cc(-c2nnc3sc(-c4ccc(Cl)cc4Cl)nn23)n[nH]1	38
CC(=O)NC12CC3CC(C1)CC(C(=O)OCC(=O)Nc1ncc(Cl)c(C)c1Cl)(C3)C2	3
Cc1ccc2c(Cl)cc(Cl)c(OCC(=O)NCc3ccco3)c2n1	38
Oc1cccc(-c2nc3ccc4ccccc4c3c3c2CCC3)c1	21
O=C(O)c1cc(-c2ccco2)nc2ccc(Br)cc12	9
